Reference: PubChem BioAssay AID1159580 (chemical genetic matrix, 2015)
Where “and” joins values, the source holds several entries; their conditions need not be identical. Equal entries are not always repeated. About 2,000 (36%) of roughly 5,500 compounds were called active. Inconclusive results (about 18%) are left out. Rule as the data show it: active = normalized growth mostly below about 0.91 (no sharp cut-off); inconclusive = no clear call, values can overlap the other calls; inactive = mostly above about 0.92. This is one part of the list.

Assay: chemical genetic growth profiling, strain panel (AID 1159580);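 also: tested at 20 µM; growth read once vehicle control cultures reached saturation at 30 °C; 1 = growth at the plate median or of vehicle wells; lower values mean less growth of the strain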
Details: growth OD

Measured: normalized growth

COC(=O)C[C@H]1C(C)(C)C(=O)[C@@H]2CC3=C(CC[C@]4(C)C3=CC(=O)O[C@H]4c3ccoc3)[C@@]1(C)C2=O
inactive: S. cerevisiae deletion strains, locus YAL021C, strain ccr4, stronger effect = lower value 1.02 | S. cerevisiae deletion strains, locus YAL026C, strain drs2, stronger effect = lower value 0.985 | S. cerevisiae deletion strains, locus YAL030W, strain snc1, stronger effect = lower value 0.979 | S. cerevisiae deletion strains, locus YBL061C, strain skt5, stronger effect = lower value 0.986 | S. cerevisiae deletion strains, locus YBR009C, strain hhf1, stronger effect = lower value 0.983 | S. cerevisiae deletion strains, locus YBR021W, strain FUR4, stronger effect = lower value 0.992 | S. cerevisiae deletion strains, locus YBR023C, strain chs3, stronger effect = lower value 0.976 | S. cerevisiae deletion strains, locus YBR171W, strain sec66, stronger effect = lower value 0.947 | S. cerevisiae deletion strains, locus YBR229C, strain ROT2, stronger effect = lower value 1 | S. cerevisiae deletion strains, locus YBR231C, strain swc5, stronger effect = lower value 0.968 | S. cerevisiae deletion strains, locus YBR279W, strain paf1, stronger effect = lower value 0.988 | S. cerevisiae deletion strains, locus YCL011C, strain gbp2, stronger effect = lower value 0.953 | S. cerevisiae deletion strains, locus YCL016C, strain dcc1, stronger effect = lower value 0.993 | S. cerevisiae deletion strains, locus YCL029C, strain bik1, stronger effect = lower value 1.02 | S. cerevisiae deletion strains, locus YCL061C, strain MRC1, stronger effect = lower value 1 | S. cerevisiae deletion strains, locus YCL069W, strain vba3, stronger effect = lower value 0.958 | S. cerevisiae deletion strains, locus YCR088W, strain abp1, stronger effect = lower value 0.96 | S. cerevisiae deletion strains, locus YDL005C, strain med2, stronger effect = lower value 0.966 | S. cerevisiae deletion strains, locus YDL035C, strain GPR1, stronger effect = lower value 0.996 | S. cerevisiae deletion strains, locus YDL040C, strain nat1, stronger effect = lower value 0.966 | S. cerevisiae deletion strains, locus YDL074C, strain BRE1, stronger effect = lower value 1 | S. cerevisiae deletion strains, locus YDL101C, strain DUN1, stronger effect = lower value 1 | S. cerevisiae deletion strains, locus YDL134C, strain PPH21, stronger effect = lower value 1 | S. cerevisiae deletion strains, locus YDL185W, strain tfp1, stronger effect = lower value 1.01 | S. cerevisiae deletion strains, locus YDL192W, strain arf1, stronger effect = lower value 1.02 | S. cerevisiae deletion strains, locus YDR001C, strain nth1, stronger effect = lower value 0.979 | S. cerevisiae deletion strains, locus YDR069C, strain doa4, stronger effect = lower value 0.961 | S. cerevisiae deletion strains, locus YDR101C, strain arx1, stronger effect = lower value 1.01 | S. cerevisiae deletion strains, locus YDR137W, strain rgp1, stronger effect = lower value 1 | S. cerevisiae deletion strains, locus YDR159W, strain sac3, stronger effect = lower value 0.962 | S. cerevisiae deletion strains, locus YDR162C, strain NBP2, stronger effect = lower value 1.01 | S. cerevisiae deletion strains, locus YDR195W, strain ref2 0.956 | S. cerevisiae deletion strains, locus YDR297W, strain sur2, stronger effect = lower value 0.977 | S. cerevisiae deletion strains, locus YDR318W, strain mcm21, stronger effect = lower value 1.02 | S. cerevisiae deletion strains, locus YDR334W, strain swr1, stronger effect = lower value 0.961 | S. cerevisiae deletion strains, locus YDR335W, strain msn5, stronger effect = lower value 0.968 | S. cerevisiae deletion strains, locus YDR388W, stronger effect = lower value 1.01 | S. cerevisiae deletion strains, locus YDR392W, strain spt3, stronger effect = lower value 0.96 | S. cerevisiae deletion strains, locus YDR502C, strain sam2, stronger effect = lower value 1 | S. cerevisiae deletion strains, locus YEL003W, strain gim4, stronger effect = lower value 0.973 | S. cerevisiae deletion strains, locus YEL037C, strain rad23, stronger effect = lower value 0.962 | S. cerevisiae deletion strains, locus YEL061C, strain CIN8 (second series), stronger effect = lower value 0.958 | S. cerevisiae deletion strains, locus YEL061C, strain CIN8, stronger effect = lower value 0.999 | S. cerevisiae deletion strains, locus YER015W, strain faa2, stronger effect = lower value 0.985 | S. cerevisiae deletion strains, locus YER016W, strain bim1, stronger effect = lower value 0.971 | S. cerevisiae deletion strains, locus YER110C, stronger effect = lower value 1.02 | S. cerevisiae deletion strains, locus YER111C, strain swi4, stronger effect = lower value 0.953 | S. cerevisiae deletion strains, locus YER155C, strain BEM2 (second series), stronger effect = lower value 0.988 | S. cerevisiae deletion strains, locus YER155C, strain BEM2, stronger effect = lower value 1 | S. cerevisiae deletion strains, locus YER167W, strain BCK2, stronger effect = lower value 1.01 | S. cerevisiae deletion strains, locus YFR010W, strain ubp6, stronger effect = lower value 0.961 | S. cerevisiae deletion strains, locus YGL078C, strain dbp3, stronger effect = lower value 1.03 | S. cerevisiae deletion strains, locus YGL086W, strain mad1, stronger effect = lower value 1 | S. cerevisiae deletion strains, locus YGL167C, strain pmr1, stronger effect = lower value 0.988 | S. cerevisiae deletion strains, locus YGL173C, strain kem1, stronger effect = lower value 0.975 | S. cerevisiae deletion strains, locus YGL227W, strain vid30, stronger effect = lower value 0.976 | S. cerevisiae deletion strains, locus YGL240W, strain doc1, stronger effect = lower value 0.954 | S. cerevisiae deletion strains, locus YGL248W, strain PDE1, stronger effect = lower value 1.01 | S. cerevisiae deletion strains, locus YGL253W, strain hxk2, stronger effect = lower value 0.951 | S. cerevisiae deletion strains, locus YGR135W, strain pre9, stronger effect = lower value 1.01 | S. cerevisiae deletion strains, locus YGR229C, strain SMI1, stronger effect = lower value 1.01 | S. cerevisiae deletion strains, locus YGR252W, strain gcn5, stronger effect = lower value 1 | S. cerevisiae deletion strains, locus YHR013C, strain ard1, stronger effect = lower value 0.981 | S. cerevisiae deletion strains, locus YHR027C, strain rpn1, stronger effect = lower value 0.994 | S. cerevisiae deletion strains, locus YHR030C, strain SLT2, stronger effect = lower value 0.985 | S. cerevisiae deletion strains, locus YHR079C, strain IRE1 (second series), stronger effect = lower value 1.02 | S. cerevisiae deletion strains, locus YHR079C, strain IRE1, stronger effect = lower value 0.974 | S. cerevisiae deletion strains, locus YHR094C, strain hxt1, stronger effect = lower value 1.01 | S. cerevisiae deletion strains, locus YHR129C, strain ARP1, stronger effect = lower value 0.998 | S. cerevisiae deletion strains, locus YHR142W, strain chs7, stronger effect = lower value 0.965 | S. cerevisiae deletion strains, locus YHR200W, strain rpn10, stronger effect = lower value 0.996 | S. cerevisiae deletion strains, locus YIL066C, strain RNR3, stronger effect = lower value 0.999 | S. cerevisiae deletion strains, locus YIL073C, strain SPO22, stronger effect = lower value 1.09 | S. cerevisiae deletion strains, locus YIL125W, strain kgd1, stronger effect = lower value 1.01 | S. cerevisiae deletion strains, locus YIR030C, strain dcg1, stronger effect = lower value 1.02 | S. cerevisiae deletion strains, locus YJL092W, strain hpr5, stronger effect = lower value 0.964 | S. cerevisiae deletion strains, locus YJL095W, strain BCK1 (second series), stronger effect = lower value 0.99 | S. cerevisiae deletion strains, locus YJL095W, strain BCK1, stronger effect = lower value 1.01 and 0.983 | S. cerevisiae deletion strains, locus YJL115W, strain asf1, stronger effect = lower value 0.97 | S. cerevisiae deletion strains, locus YJL129C, strain trk1, stronger effect = lower value 0.959 | S. cerevisiae deletion strains, locus YJL134W, strain LCB3, stronger effect = lower value 1 | S. cerevisiae deletion strains, locus YJL154C, strain vps35, stronger effect = lower value 0.966 | S. cerevisiae deletion strains, locus YJL164C, strain tpk1, stronger effect = lower value 0.994 | S. cerevisiae deletion strains, locus YJL166W, strain qcr8, stronger effect = lower value 0.973 | S. cerevisiae deletion strains, locus YJL168C, strain set2, stronger effect = lower value 1.02 | S. cerevisiae deletion strains, locus YJL187C, strain SWE1 (second series), stronger effect = lower value 1.01 | S. cerevisiae deletion strains, locus YJL187C, strain SWE1, stronger effect = lower value 0.993 | S. cerevisiae deletion strains, locus YJR066W, strain TOR1, stronger effect = lower value 0.928 | S. cerevisiae deletion strains, locus YKL009W, strain mrt4, stronger effect = lower value 1.01 | S. cerevisiae deletion strains, locus YKL068W, stronger effect = lower value 1.01 | S. cerevisiae deletion strains, locus YKL085W, strain MDH1 (second series), stronger effect = lower value 1.01 | S. cerevisiae deletion strains, locus YKL085W, strain MDH1, stronger effect = lower value 1.01 | S. cerevisiae deletion strains, locus YKL160W, strain elf1, stronger effect = lower value 0.995 | S. cerevisiae deletion strains, locus YKR001C, strain vps1, stronger effect = lower value 1.01 | S. cerevisiae deletion strains, locus YKR026C, strain gcn3, stronger effect = lower value 0.975 | S. cerevisiae deletion strains, locus YKR091W, strain srl3, stronger effect = lower value 0.984 | S. cerevisiae deletion strains, locus YLL001W, strain dnm1, stronger effect = lower value 1 | S. cerevisiae deletion strains, locus YLL026W, stronger effect = lower value 0.982 | S. cerevisiae deletion strains, locus YLL041C, strain sdh2, stronger effect = lower value 0.972 | S. cerevisiae deletion strains, locus YLR027C, strain aat2, stronger effect = lower value 0.984 | S. cerevisiae deletion strains, locus YLR039C, strain RIC1, stronger effect = lower value 1.03 | S. cerevisiae deletion strains, locus YLR058C, strain SHM2, stronger effect = lower value 1.01 | S. cerevisiae deletion strains, locus YLR102C, strain apc9, stronger effect = lower value 1.02 | S. cerevisiae deletion strains, locus YLR113W, strain HOG1, stronger effect = lower value 1.02 | S. cerevisiae deletion strains, locus YLR221C, strain rsa3, stronger effect = lower value 0.958 | S. cerevisiae deletion strains, locus YLR258W, strain gsy2, stronger effect = lower value 0.961 | S. cerevisiae deletion strains, locus YLR262C, strain YPT6 (second series), stronger effect = lower value 1.04 | S. cerevisiae deletion strains, locus YLR262C, strain YPT6, stronger effect = lower value 1.09 | S. cerevisiae deletion strains, locus YLR268W, strain sec22, stronger effect = lower value 1.01 | S. cerevisiae deletion strains, locus YLR320W, strain mms22, stronger effect = lower value 0.963 | S. cerevisiae deletion strains, locus YLR342W, strain FKS1, stronger effect = lower value 0.963 | S. cerevisiae deletion strains, locus YLR357W, strain rsc2, stronger effect = lower value 0.963 | S. cerevisiae deletion strains, locus YLR370C, strain arc18, stronger effect = lower value 0.956 | S. cerevisiae deletion strains, locus YLR371W, strain rom2, stronger effect = lower value 1.02 | S. cerevisiae deletion strains, locus YLR384C, strain iki3, stronger effect = lower value 0.968 | S. cerevisiae deletion strains, locus YLR418C, strain cdc73, stronger effect = lower value 1.03 | S. cerevisiae deletion strains, locus YML016C, strain PPZ1, stronger effect = lower value 1.05 | S. cerevisiae deletion strains, locus YML032C, strain rad52, stronger effect = lower value 1.01 | S. cerevisiae deletion strains, locus YML120C, strain ndi1, stronger effect = lower value 0.976 | S. cerevisiae deletion strains, locus YML124C, strain tub3, stronger effect = lower value 1.01 | S. cerevisiae deletion strains, locus YMR058W, strain fet3, stronger effect = lower value 0.993 | S. cerevisiae deletion strains, locus YMR078C, strain ctf18, stronger effect = lower value 1.03 | S. cerevisiae deletion strains, locus YMR125W, strain sto1, stronger effect = lower value 0.975 | S. cerevisiae deletion strains, locus YMR129W, stronger effect = lower value 0.988 | S. cerevisiae deletion strains, locus YMR205C, strain PFK2, stronger effect = lower value 0.997 | S. cerevisiae deletion strains, locus YMR223W, strain ubp8, stronger effect = lower value 1.01 | S. cerevisiae deletion strains, locus YMR231W, strain pep5, stronger effect = lower value 0.953 | S. cerevisiae deletion strains, locus YMR307W, strain GAS1, stronger effect = lower value 1.03 | S. cerevisiae deletion strains, locus YNL067W, strain RPL9B, stronger effect = lower value 1.01 | S. cerevisiae deletion strains, locus YNL071W, strain lat1, stronger effect = lower value 0.972 | S. cerevisiae deletion strains, locus YNL183C, strain NPR1, stronger effect = lower value 0.942 | S. cerevisiae deletion strains, locus YNL209W, strain ssb2, stronger effect = lower value 0.984 | S. cerevisiae deletion strains, locus YNL233W, strain BNI4, stronger effect = lower value 0.984 | S. cerevisiae deletion strains, locus YNL248C, strain rpa49, stronger effect = lower value 0.977 | S. cerevisiae deletion strains, locus YNL250W, strain rad50, stronger effect = lower value 1.02 | S. cerevisiae deletion strains, locus YNL271C, strain bni1, stronger effect = lower value 1.01 | S. cerevisiae deletion strains, locus YNL298W, strain CLA4, stronger effect = lower value 1.02 | S. cerevisiae deletion strains, locus YNL307C, strain MCK1, stronger effect = lower value 1.02 | S. cerevisiae deletion strains, locus YNL322C, strain KRE1 (second series), stronger effect = lower value 0.966 | S. cerevisiae deletion strains, locus YNR049C, strain mso1, stronger effect = lower value 0.975 | S. cerevisiae deletion strains, locus YNR052C, strain pop2, stronger effect = lower value 1.03 | S. cerevisiae deletion strains, locus YOL012C, strain htz1 1.95 | S. cerevisiae deletion strains, locus YOL147C, strain pex11, stronger effect = lower value 1.01 | S. cerevisiae deletion strains, locus YOR001W, strain rrp6, stronger effect = lower value 0.946 | S. cerevisiae deletion strains, locus YOR061W, strain CKA2, stronger effect = lower value 1 | S. cerevisiae deletion strains, locus YOR069W, strain VPS5, stronger effect = lower value 1 | S. cerevisiae deletion strains, locus YOR070C, strain gyp1, stronger effect = lower value 0.979 | S. cerevisiae deletion strains, locus YOR080W, strain dia2, stronger effect = lower value 0.966 | S. cerevisiae deletion strains, locus YOR083W, strain WHI5, stronger effect = lower value 1.01 | S. cerevisiae deletion strains, locus YOR106W, strain vam3, stronger effect = lower value 0.974 | S. cerevisiae deletion strains, locus YOR136W, strain idh2, stronger effect = lower value 1.01 | S. cerevisiae deletion strains, locus YOR144C, strain elg1, stronger effect = lower value 1 | S. cerevisiae deletion strains, locus YOR184W, strain ser1, stronger effect = lower value 1 | S. cerevisiae deletion strains, locus YOR231W, strain MKK1, stronger effect = lower value 0.99 | S. cerevisiae deletion strains, locus YOR265W, strain rbl2, stronger effect = lower value 0.972 | S. cerevisiae deletion strains, locus YOR270C, strain vph1, stronger effect = lower value 0.963 | S. cerevisiae deletion strains, locus YOR290C, strain snf2, stronger effect = lower value 0.992 | S. cerevisiae deletion strains, locus YOR316C, strain cot1, stronger effect = lower value 1 | S. cerevisiae deletion strains, locus YPL051W, strain arl3, stronger effect = lower value 1 | S. cerevisiae deletion strains, locus YPL078C, strain atp4, stronger effect = lower value 0.996 | S. cerevisiae deletion strains, locus YPL106C, strain sse1, stronger effect = lower value 0.952 | S. cerevisiae deletion strains, locus YPL240C, strain hsp82, stronger effect = lower value 0.978 | S. cerevisiae deletion strains, locus YPL256C, strain CLN2, stronger effect = lower value 0.961 | S. cerevisiae deletion strains, locus YPR119W, strain clb2, stronger effect = lower value 1.01 | S. cerevisiae deletion strains, locus YPR141C, strain kar3, stronger effect = lower value 1.02 | S. cerevisiae deletion strains, locus YPR163C, strain tif3, stronger effect = lower value 1 | S. cerevisiae deletion strains, locus YPR167C, strain met16, stronger effect = lower value 1.02 | S. cerevisiae deletion strains, strain wtn01, stronger effect = lower value 1 | S. cerevisiae strains, strain wild type, stronger effect = lower value 0.992
